# Measured values from the supplement of paper PMC12282887.
# ± gives the standard deviation of the averaged measurements.
# Tested on: E. coli BW25113 marRABp lux reporter
# Experiment: promoter activity interaction Z-score (Lux/OD deviation from empty-vector control); higher = stronger promoter induction by the compound
# Description: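 E. coli BW25113 (wild type or ΔmarA/ΔsoxS/Δrob) carrying pTU175 luxCDABE promoter reporters was grown in LB in 384-well plates at 37°C with each of 94 compounds at 4 two-fold concentrations, in biological duplicates. Luminescence and OD600 were read every 30 min for 12 h and integrated as AUC over 8 h (0-8 h WT, 1-9 h mutants). Lux AUC was divided by OD AUC; the interaction score is the residual of a Huber robust fit of each promoter against the empty-vector control, then Z-transformed per promoter.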
smiles,measurement,setting,value
COc1c(N2C[C@@H]3CCCN[C@@H]3C2)c(F)cc2c(=O)c(C(=O)O)cn(C3CC3)c12 [Moxifloxacin],promoter activity interaction Z-score,"0.011 µg/ml, genetic background: wild type",0.044 ± 0.089
same,promoter activity interaction Z-score,"0.011 µg/ml, genetic background: ΔmarA",0.14 ± 0.15
same,promoter activity interaction Z-score,"0.011 µg/ml, genetic background: Δrob",-0.0981 ± 0.19
same,promoter activity interaction Z-score,"0.011 µg/ml, genetic background: ΔsoxS",0.00173 ± 0.15
same,promoter activity interaction Z-score,"0.022 µg/ml, genetic background: wild type",0.5 ± 0.56
same,promoter activity interaction Z-score,"0.022 µg/ml, genetic background: ΔmarA",1.62 ± 0.86
same,promoter activity interaction Z-score,"0.022 µg/ml, genetic background: Δrob",0.689 ± 0.17
same,promoter activity interaction Z-score,"0.022 µg/ml, genetic background: ΔsoxS",0.0296 ± 0.046
same,promoter activity interaction Z-score,"0.044 µg/ml, genetic background: wild type",4.34 ± 1.7
same,promoter activity interaction Z-score,"0.044 µg/ml, genetic background: ΔsoxS",2.52 ± 1.1
CC1(C)S[C@@H]2[C@H](NC(=O)[C@H](N)c3ccc(O)cc3)C(=O)N2[C@H]1C(=O)O [Amoxicillin],promoter activity interaction Z-score,"0.25 µg/ml, genetic background: wild type",-0.00562 ± 0.025
same,promoter activity interaction Z-score,"0.25 µg/ml, genetic background: ΔmarA",-0.347 ± 0.22
same,promoter activity interaction Z-score,"0.25 µg/ml, genetic background: Δrob",-0.215 ± 0.082
same,promoter activity interaction Z-score,"0.25 µg/ml, genetic background: ΔsoxS",-0.207 ± 0.2
same,promoter activity interaction Z-score,"0.5 µg/ml, genetic background: wild type",-0.157 ± 0.027
same,promoter activity interaction Z-score,"0.5 µg/ml, genetic background: ΔmarA",-0.297 ± 0.22
same,promoter activity interaction Z-score,"0.5 µg/ml, genetic background: Δrob",-0.322 ± 0.047
same,promoter activity interaction Z-score,"0.5 µg/ml, genetic background: ΔsoxS",-0.372 ± 0.14
same,promoter activity interaction Z-score,"1 µg/ml, genetic background: wild type",-0.138 ± 0.097
same,promoter activity interaction Z-score,"1 µg/ml, genetic background: ΔmarA",-0.483 ± 0.18
same,promoter activity interaction Z-score,"1 µg/ml, genetic background: Δrob",-0.211 ± 0.031
same,promoter activity interaction Z-score,"1 µg/ml, genetic background: ΔsoxS",-0.251 ± 0.091
same,promoter activity interaction Z-score,"2 µg/ml, genetic background: wild type",2.97
same,promoter activity interaction Z-score,"2 µg/ml, genetic background: ΔmarA",2.07
same,promoter activity interaction Z-score,"2 µg/ml, genetic background: Δrob",3.21
same,promoter activity interaction Z-score,"2 µg/ml, genetic background: ΔsoxS",1.67
O=C(O)CN(CCN(CC(=O)O)CC(=O)O)CC(=O)O,promoter activity interaction Z-score,"18.3 µg/ml, genetic background: wild type",-0.176 ± 0.11
same,promoter activity interaction Z-score,"18.3 µg/ml, genetic background: ΔmarA",-0.48 ± 0.29
same,promoter activity interaction Z-score,"18.3 µg/ml, genetic background: Δrob",-0.224 ± 0.07
same,promoter activity interaction Z-score,"18.3 µg/ml, genetic background: ΔsoxS",-0.191 ± 0.04
same,promoter activity interaction Z-score,"36.5 µg/ml, genetic background: wild type",-0.238 ± 0.25
same,promoter activity interaction Z-score,"36.5 µg/ml, genetic background: ΔmarA",-0.327 ± 0.086
same,promoter activity interaction Z-score,"36.5 µg/ml, genetic background: Δrob",-0.221 ± 0.16
same,promoter activity interaction Z-score,"36.5 µg/ml, genetic background: ΔsoxS",-0.276 ± 0.012
same,promoter activity interaction Z-score,"73.1 µg/ml, genetic background: wild type",-0.3324 ± 0.002
same,promoter activity interaction Z-score,"73.1 µg/ml, genetic background: ΔmarA",-0.545 ± 0.11
same,promoter activity interaction Z-score,"73.1 µg/ml, genetic background: Δrob",-0.378 ± 0.066
same,promoter activity interaction Z-score,"73.1 µg/ml, genetic background: ΔsoxS",-0.175 ± 0.04
same,promoter activity interaction Z-score,"146.1 µg/ml, genetic background: wild type",0.543 ± 0.16
same,promoter activity interaction Z-score,"146.1 µg/ml, genetic background: ΔmarA",1.07 ± 0.021
same,promoter activity interaction Z-score,"146.1 µg/ml, genetic background: Δrob",1.66 ± 0.58
